Compound activity from PubChem BioAssay.
This is a sample that favours compounds with a hit; in the whole collection about 3.3% have one here.
Sm TGR inh: S. mansoni TGR enzyme inhibition; AID 485364; Potency, µM (titrated, usually from 114 µM), inactives show at the top dose activity change, negative = inhibition, most hits filed as inhibitors; 3% of 360,000 active; purified TGR, DTNB reduction, TNB absorbance 405 nm; Q962Y6; further: nearly all actives have a fitted effect of over 60% in size
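Kinetic colorimetric format: TGR-catalysed, NADPH-driven DTNB reduction monitored via TNB absorbance. Enzyme dispensed at 20 nM; compound exposure 15 min at room temperature before reaction start.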
AmpC detergent: AmpC beta-lactamase inhibition with detergent present. P00811. AmpC hydrolysis of nitrocefin, absorbance 480 nm, 0.01% Triton. Potency, µM (series often up to 114 µM), for the others: at the top dose activity change, negative = inhibition, actives largely listed as inhibitors. 0.041% of 370,000 active. AID 485294;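 further: 0% = no-compound wells and -100% = no-enzyme wells; nearly all actives have a fitted effect of over 25% in size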
Target sequence (P00811 whole entry, looked up): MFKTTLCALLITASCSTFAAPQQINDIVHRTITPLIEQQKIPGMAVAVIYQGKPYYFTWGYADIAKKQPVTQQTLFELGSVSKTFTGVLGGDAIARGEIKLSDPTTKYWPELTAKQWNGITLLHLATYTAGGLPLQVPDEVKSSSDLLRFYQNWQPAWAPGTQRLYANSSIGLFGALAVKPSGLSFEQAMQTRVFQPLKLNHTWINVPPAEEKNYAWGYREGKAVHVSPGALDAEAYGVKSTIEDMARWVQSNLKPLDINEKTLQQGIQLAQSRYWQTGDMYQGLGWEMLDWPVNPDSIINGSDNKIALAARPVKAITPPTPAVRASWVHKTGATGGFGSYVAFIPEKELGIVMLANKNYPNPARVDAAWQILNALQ
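20 mM phosphate pH 7.0 + 0.01% (detergent screen) or 0.0001% Triton X-100; 5.3 nM AmpC reagent; cpd preinc 15 min RT; nitrocefin (800 uM stock) to start; A480 q20 s × 4 min; Activity was normalised to no-enzyme and no-compound control wells.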
AmpC no deterg: inhibitors of E. coli AmpC beta-lactamase without detergent; AmpC nitrocefin hydrolysis, absorbance 480 nm, 0.0001% Triton; Potency, µM (titrated, usually from 57.1 µM), inactives show at the top dose activity change, negative = inhibition, hits mostly inhibitors; 0.52% of 330,000 active; AID 485341;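 further: plate controls were no compound for no effect and no enzyme for full effect; nearly all actives have a fitted effect of over 20% in size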
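20 mM phosphate pH 7.0 + 0.01% (detergent screen) or 0.0001% Triton X-100; 5.3 nM AmpC reagent; cpd preinc 15 min RT; nitrocefin (800 uM stock) to start; A480 q20 s × 4 min; Activity was normalised to no-enzyme and no-compound control wells.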
* marks the source's active call; other numbers are inactive results; ? = inconclusive; . = no result given; ! = a repeat was not active; [ ] = another dose, or the depositor's remark. The call rests on the fitted dose curve; in most records, active means well fitted curve in the direction sought with a large enough effect; inconclusive means small, poorly fitted or top-dose-only effect, or another doubt; inactive means no such curve, though single readings can be large; an effect the other way counts as inactive or inconclusive. Unless noted, on the % scale 0 is the no-effect control and ±100 the full control effect; potency means the concentration at half of the fitted maximal effect.

SMILES	Sm TGR inh	AmpC detergent	AmpC no deterg
Cc1ccccc1N1C(=O)CC(N(O)c2ccccc2)C1=O (stereo not drawn)	40µM*	?	-12%
O=[N+]([O-])c1ccc(Cl)c([N+](=O)[O-])c1	2.2µM*	?	-14%
Cc1nc2nc(NCc3ccc(Br)cc3)[nH]n2c(=O)c1Cc1ccccc1	3%	14%	.
O=c1c(C(c2c(O)nc3n(c2=O)CCS3)c2cccc3ccccc23)c(O)nc2n1CCS2	?	0%	-23%
Cc1ccc2oc(C(=O)Nc3ccc(S(=O)(=O)Nc4nccc(C)n4)cc3)cc(=O)c2c1	1%	-8%	.
Cc1ccc(NC(=O)C(C)n2nnc3sc4c(c3c2=O)CCCC4)cc1Cl (stereo not drawn)	-1%	20%	.
COc1ccc(-c2cc(C(F)(F)F)nc(SCC(=O)NCc3ccco3)n2)cc1OC	45µM*	-4%	163%
Cc1ccc(N2C(=O)NC(=O)/C(=C\c3ccoc3)C2=O)cc1	-10%	4%	-30%
Cc1cccc(NC(=O)CCS(=O)(=O)c2cc(Br)cc3c2N(C(=O)C2CC2)CC3)c1	-2%	1%	.
COC(=O)N1C(=O)[C@@](c2ccccc2)(C2CCCCC2)N1C(=O)OC	13µM*	-9%	66%
Cc1nn2c3c(cnc2c1-c1ccccc1)C(=O)CC(c1ccco1)C3 (stereo not drawn)	35µM*	-5%	-20%
COc1cccc(-c2noc(CCCC(=O)NCc3ccco3)n2)c1	45µM*	9%	.
Cc1ccnc(Sc2ncccc2[N+](=O)[O-])n1	-2%	-7%	-14%
COc1ccc(Cn2c(=O)[nH]c3cc(C(=O)N4CCN(c5cc(Cl)ccc5C)CC4)ccc3c2=O)cc1	8%	10%	.
Cc1ccc(C)c(-n2nnc(-c3nc(-c4ccccc4C)no3)c2C)c1	9%	3%	.
CCn1c(N2CCN(CC(=O)c3ccc(OC)cc3)CC2)nc2ccccc21	-36%	-11%	45%
CC(=O)c1cccc(NC(=O)Cn2nc(C)n3cccc3c2=O)c1	-13%	-4%	.
Cc1ccccc1N1CCN(Cc2ccc([N+](=O)[O-])o2)CC1	35µM*	-9%	3%
CN(C)c1ccc(C(=O)n2nnc3ccccc32)cc1	-17%	?	-39%
COc1ccc2[nH]cc(CCN=C(NC(=O)c3ccccc3F)Nc3nc(C)cc(C)n3)c2c1	7%	2%	.
O=C1NC(=O)N(Cc2ccc(F)cc2)C(=O)/C1=C\c1ccoc1	?	2%	-53%
Cc1ccc(NC(=O)CN2C(=O)CC(c3ccc(C)c(C)c3)=Nc3ccccc32)cc1	1%	21%	.
COc1cc(C2C(=O)N(C3CCCCCC3)CC(=O)N2CCC2=CCCCC2)ccc1OC(C)C (stereo not drawn)	7%	7%	.
Cc1ccc(C)c(CNC(=O)C2CCCCN2S(=O)(=O)c2ccc(F)cc2)c1 (stereo not drawn)	35%	5%	.
CCOC(=O)/C(=C/c1ccccc1)NC(=O)c1ccco1	14%	-2%	-11%
SMILES	Sm TGR inh	AmpC detergent	AmpC no deterg
COc1ccc(S(=O)(=O)N2CCN(C(=O)/C=C/c3ccco3)CC2)cc1	8.9µM*	-2%	-9%
CCCCN(CCCC)CCNC(=O)c1cc(=O)[nH]c2ccc(S(=O)(=O)N3CCCCCC3)cc12	-3%	-5%	.
Cc1ccc(S(=O)(=O)N/N=C\c2ccc([N+](=O)[O-])o2)cc1	20µM*	-2%	-12%
CCOC(=O)c1cnc2c(Cl)c(Cl)ccc2c1NCCN1CCOCC1	40µM*!	0%	-17%
CN(Cc1ccccc1)C(=O)C1CCN(S(=O)(=O)Cc2ccccc2)CC1	-8%	23%	.
COc1ccc(NC(=O)Cn2c(=O)nc(-c3ccccc3)c3ccccc32)cc1OC	-2%	-2%	.
O=C1[C@@H]2C(c3cccnc3)=NO[C@@H]2C(=O)N1c1ccc(Br)cc1	3.5µM*	6%	-21%
COc1ccc(NC(=O)CC2C(=O)N(c3cccc(OC)c3)C(=O)N2Cc2ccco2)cc1 (stereo not drawn)	45µM*	0%	-1%
Cc1cc(NS(=O)(=O)c2ccc(NC(NC(=O)C(C(F)(F)F)C(F)(F)F)(C(F)(F)F)C(F)(F)F)cc2)no1	13µM*	?	-15%
Cc1cccc(NC(=O)/C(C#N)=C/c2ccccc2Cl)n1	-31%	-8%	-21%
CCOc1ccccc1C(=O)N1CCCCC1CCN1CCOCC1 (stereo not drawn)	0%	23%	.
O=C(Nc1nnc(S(=O)(=O)N2CCCc3ccccc32)s1)c1cccc(Cl)c1	9%	10%	.
O=C(NC(NNc1ccc([N+](=O)[O-])cc1)(C(F)(F)F)C(F)(F)F)c1ccc(F)cc1	32µM*	-12%	-12%
CCC(=O)c1ccc(OCCN2CCOCC2)cc1	-10%	?	-5%
Cc1ccc(Cn2c(=O)c3cccnc3n(Cc3ccc(F)cc3)c2=O)cc1	4%	14%	.
O=C(CCS(=O)(=O)c1nc(-c2cccs2)cc(C(F)(F)F)n1)Nc1ccc(OC(F)(F)F)cc1	-6%	0%	.
Cc1nnsc1C(=O)Oc1ccc(C(C)C)cc1	-1%	24%	.
Oc1ccc(CNc2ccc(C(F)(F)F)cc2Cl)c2cccnc12	1µM*	-8%	-31%
Cc1ccc(-c2nn(-c3ccccc3)cc2C(N)=O)o1	20µM*	-8%	-28%
Cc1ccc(S(=O)(=O)Nc2ccc(O)c(S(=O)(=O)c3ccc(C)cc3)c2)cc1	-17%	-8%	-60%
COc1ccccc1/C=C/C(=O)Nc1cccnc1Cl	6%	2%	-11%
Cc1ccc(-c2csc(=S)n2CC(=O)OCC(=O)NCc2ccco2)cc1	40µM*	?	-30%
Cc1cc2c(c(=O)o1)C1O[C@](c3ccsc3)(Cc3cc(C#N)ccc31)O2	?	?	-50%[11.4 µM]
O=C(c1ccc(Cl)cc1)C(CN1CCCCC1)c1ccccc1 (stereo not drawn)	6.3µM*	0%	-25%
NS(=O)(=O)c1cccc(NC(=O)Nc2ccc(Cl)cc2)c1	-20%	-5%	14µM*
FC(F)Sc1ccc(NC(=S)NC(c2ccccc2)c2ccccc2)cc1	8%	10%	18µM*
COc1ccc(-c2nc(CN3CCC(C(=O)NCCCOC(C)C)CC3)c(C)o2)cc1OC	-2%	-10%	.
O=C(Nc1ccc(N2CCOCC2)cc1)c1ccc2nc(-c3ccco3)c(-c3ccco3)nc2c1	?	-9%	-16%
CCN1CCN(C(=O)CSCc2nc(-c3ccc(OC)c(OC)c3)oc2C)CC1	-29%	-1%	53%
